In PubChem BioAssay (EPA / NIEHS):
Active and inactive are the calls of the source. How the source made its calls: active means hit-call score of the fitted dose curve at least 0.9, where 1 is the maximum; inactive means score below 0.9.

Tests used:
Settings in all cases: mRNA level, 48 h; actives raise or lower the signal
CYP2C9 (gene 1559) = test: LTEA_HepaRG_CYP2C9: Life Technologies and Expression Analysis (LTEA) Assay for CYP2C9 using HepaRG (AID 2283484)
Summary of the method: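 HepaRG, 48 h dosing, 8-pt half-log series, top 100 uM, 0.5% DMSO vehicle. Read-out: CYP2C9 transcript by TaqMan qRT-PCR, housekeeping-normalized (ACTB/GAPDH/POLR2A). Gain or loss fitted vs DMSO baseline.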

CYP2E1 (gene 1571) = test: LTEA_HepaRG_CYP2E1: Life Technologies and Expression Analysis (LTEA) Assay for CYP2E1 using HepaRG (AID 2283485)
Summary of the method: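 Assay uses 48 h exposure of HepaRG hepatic cells, eight concentrations to 100 uM. Expression of CYP2E1 is quantified by TaqMan qRT-PCR with ACTB, GAPDH and POLR2A normalization; curves fitted in both directions relative to vehicle.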

CYP4A11 (gene 1579) = test: LTEA_HepaRG_CYP4A11: Life Technologies and Expression Analysis (LTEA) Assay for CYP4A11 using HepaRG (AID 2283486)
Summary of the method: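 Differentiated HepaRG cells, serum-free induction medium, exposed 48 h in duplicate to 8-point half-log series from 100 uM in 0.5% DMSO. CYP4A11 mRNA measured by qRT-PCR, normalized to ACTB, GAPDH, POLR2A; bidirectional fit versus DMSO.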

[1] = read-out: Cytochrome P450 3A4 (Homo sapiens) (UniProt P08684); test: LTEA_HepaRG_CYP3A4: Life Technologies and Expression Analysis (LTEA) Assay for CYP3A4 using HepaRG (AID 2283487)
Summary of the method: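 Differentiated HepaRG cells in serum-free induction medium exposed in duplicate for 48 h to 8 half-log concentrations up to 100 uM in 0.5% DMSO. CYP3A4 mRNA measured by qRT-PCR normalized to ACTB, GAPDH and POLR2A; bidirectional fit versus DMSO.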

[2] = read-out: Pro-epidermal growth factor (Homo sapiens) (UniProt P01133); test: LTEA_HepaRG_EGF: Life Technologies and Expression Analysis (LTEA) Assay for Epidermal growth factor (EGF) using HepaRG (AID 2283489)
Summary of the method: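 Differentiated human HepaRG cells, plated 48 h then switched to serum-free induction medium, were exposed for 48 h to test chemicals (8-point half-log series, top 100 uM, 0.5% DMSO). EGF mRNA was quantified by qRT-PCR, normalized to ACTB, GAPDH, POLR2A.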

[3] = read-out: Early growth response protein 1 (EGR1) transcription factor, EGR1 (gene 1958); test: LTEA_HepaRG_EGR1: Life Technologies and Expression Analysis (LTEA) Assay for Early growth response protein 1 (EGR1) transcription factor using HepaRG (AID 2283490)
Summary of the method: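 HepaRG, 48 h exposure, 8-pt half-log series from 100 uM, 0.5% DMSO vehicle; EGR1 transcript by TaqMan qRT-PCR (Fluidigm array), housekeeping-normalized; bidirectional fit relative to DMSO baseline.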

[4] = read-out: Ezrin (EZR), EZR (gene 7430); test: LTEA_HepaRG_EZR: Life Technologies and Expression Analysis (LTEA) Assay for Ezrin (EZR) using HepaRG (AID 2283491)
Summary of the method: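 Differentiated human HepaRG cells, 48 h after plating, were exposed in serum-free induction medium for 48 hours to eight half-log concentrations up to 100 uM in 0.5% DMSO. EZR mRNA was measured by TaqMan qRT-PCR, normalized to ACTB, GAPDH and POLR2A, and fitted bidirectionally against DMSO.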

CYP3A5 (gene 1577) = test: LTEA_HepaRG_CYP3A5: Life Technologies and Expression Analysis (LTEA) Assay for CYP3A5 using HepaRG (AID 2283493)
Summary of the method: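 Readout was CYP3A5 mRNA by qRT-PCR. HepaRG cultures were exposed for 48 h in serum-free induction medium to chemicals at up to 100 uM, and responses were fitted in both directions relative to DMSO vehicle.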

[5] = read-out: Fatty Acid-Binding Protein 1 (FABP1), FABP1 (gene 2168); test: LTEA_HepaRG_FABP1: Life Technologies and Expression Analysis (LTEA) Assay for Fatty Acid-Binding Protein 1 (FABP1) using HepaRG (AID 2283494)
Summary of the method: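 qRT-PCR readout of FABP1 transcript (normalized to three housekeeping genes) after 48 h chemical exposure of HepaRG cells; eight concentrations, half-log steps, max 100 uM, 0.5% DMSO vehicle; gain or loss fitted relative to DMSO baseline.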

[6] = read-out: Cytochrome P450 4A22 (Homo sapiens) (UniProt Q5TCH4); test: LTEA_HepaRG_CYP4A22: Life Technologies and Expression Analysis (LTEA) Assay for Cytochrome P450 4A22 (CYP4A22) using HepaRG (AID 2283495)
Summary of the method: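 qRT-PCR of CYP4A22 mRNA (Fluidigm TaqMan, normalized to three housekeeping genes) after 48 h chemical exposure of HepaRG cells; 8-point half-log series, top 100 uM, 0.5% DMSO vehicle. Bidirectional curve fitting vs DMSO baseline.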

[7] = read-out: Cytochrome P450 7A1 (Homo sapiens) (UniProt P22680); test: LTEA_HepaRG_CYP7A1: Life Technologies and Expression Analysis (LTEA) Assay for Cytochrome P450 7A1 (CYP7A1) using HepaRG (AID 2283496)
Summary of the method: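 Using 0.5% DMSO as vehicle and baseline, chemicals were tested in duplicate over an 8-point range from 100 uM on HepaRG cells for 48 h; qRT-PCR signals were normalised to ACTB, GAPDH and POLR2A.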

[8] = read-out: Glutathione S-Transferase (GSTA2), GSTA2 (gene 2939); test: LTEA_HepaRG_GSTA2: Life Technologies and Expression Analysis (LTEA) Assay for Glutathione S-Transferase (GSTA2) using HepaRG (AID 2283497)
Summary of the method: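 qRT-PCR readout of GSTA2 transcript, normalized to three housekeeping genes, fitted bidirectionally against 0.5% DMSO baseline. Differentiated HepaRG cells received compound for 48 h at 8 concentrations (top 100 uM, half-log steps).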

[9] = read-out: Glutamate-cysteine ligase catalytic (GCLC), GCLC (gene 2729); test: LTEA_HepaRG_GCLC: Life Technologies and Expression Analysis (LTEA) Assay for Glutamate-cysteine ligase catalytic (GCLC) using HepaRG (AID 2283498)
Summary of the method: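 HepaRG, 48 h exposure, 8-pt half-log series from 100 uM, 0.5% DMSO vehicle; TaqMan qRT-PCR for GCLC mRNA, housekeeping-normalized; bidirectional curve fit vs DMSO baseline.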

[10] = read-out: growth arrest and DNA damage 45 (GADD45G), GADD45G (gene 10912); test: LTEA_HepaRG_GADD45G: Life Technologies and Expression Analysis (LTEA) Assay for growth arrest and DNA damage 45 (GADD45G) using HepaRG (AID 2283499)
Summary of the method: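 Differentiated human HepaRG cells in serum-free induction medium were exposed for 48 h to 8 half-log concentrations up to 100 uM in 0.5% DMSO, in duplicate. GADD45G mRNA was measured by TaqMan qRT-PCR, normalised to ACTB, GAPDH and POLR2A, and fitted bidirectionally against DMSO.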

[11] = read-out: Glutamate-cysteine ligase regulatory (GCLM), GCLM (gene 2730); test: LTEA_HepaRG_GCLM: Life Technologies and Expression Analysis (LTEA) Assay for Glutamate-cysteine ligase regulatory (GCLM) using HepaRG (AID 2283500)
Summary of the method: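 In this multiplexed HepaRG gene-expression assay, GCLM mRNA change after 48 h treatment (8 concentrations, max 100 uM) was scored against DMSO by bidirectional curve fitting.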

[12] = read-out: Glutathione S-transferase M3 (GSTM3), GSTM3 (gene 2947); test: LTEA_HepaRG_GSTM3: Life Technologies and Expression Analysis (LTEA) Assay for Glutathione S-transferase M3 (GSTM3) using HepaRG (AID 2283501)
Summary of the method: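 Differentiated HepaRG cells in serum-free induction medium were exposed in duplicate for 48 h to 8 half-log concentrations up to 100 uM in 0.5% DMSO. GSTM3 mRNA was measured by TaqMan qRT-PCR, normalized to ACTB/GAPDH/POLR2A, and fitted bidirectionally versus DMSO.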

[13] = read-out: Heat shock 70 kDa protein 1 (HSPA1A), gene 3303; test: LTEA_HepaRG_HSPA1A: Life Technologies and Expression Analysis (LTEA) Assay for Heat shock 70 kDa protein 1 (HSPA1A) using HepaRG (AID 2283502)
Summary of the method: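 An oxidative-stress marker readout: HepaRG cells treated 48 h in duplicate with an eight-point series (highest 100 uM) had HSPA1A mRNA quantified by TaqMan qRT-PCR. Activity was fitted in both directions using 0.5% DMSO as baseline.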

[14] = read-out: Hypoxia-inducible factor 1-alpha (Homo sapiens) (UniProt Q16665); test: LTEA_HepaRG_HIF1A: Life Technologies and Expression Analysis (LTEA) Assay for Hypoxia-inducible factor 1 (HIF1A) Trancription factor using HepaRG (AID 2283503);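 further: HIF1A transcript by TaqMan qRT-PCR normalized to ACTB GAPDH and POLR2A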
Summary of the method: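 Gain- or loss-of-signal HIF1A mRNA changes are fitted against a DMSO baseline. HepaRG cultures receive eight concentrations, highest 100 uM, for 48 h in serum-free induction medium with 0.5% DMSO.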

[15] = read-out: DNA damage-inducible transcript 3 (DDIT3), DDIT3 (gene 1649); test: LTEA_HepaRG_DDIT3: Life Technologies and Expression Analysis (LTEA) Assay for DNA damage-inducible transcript 3 (DDIT3) using HepaRG (AID 2283488)
Summary of the method: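 Eight-point concentration-response (100 uM highest, half-log dilutions) in HepaRG, 48 h, duplicate wells. Endpoint: qRT-PCR mRNA, normalized (ACTB, GAPDH, POLR2A), bidirectional fitting with DMSO as baseline.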

Sequence of Hypoxia-inducible factor 1-alpha (Homo sapiens) (Q16665 whole entry, looked up): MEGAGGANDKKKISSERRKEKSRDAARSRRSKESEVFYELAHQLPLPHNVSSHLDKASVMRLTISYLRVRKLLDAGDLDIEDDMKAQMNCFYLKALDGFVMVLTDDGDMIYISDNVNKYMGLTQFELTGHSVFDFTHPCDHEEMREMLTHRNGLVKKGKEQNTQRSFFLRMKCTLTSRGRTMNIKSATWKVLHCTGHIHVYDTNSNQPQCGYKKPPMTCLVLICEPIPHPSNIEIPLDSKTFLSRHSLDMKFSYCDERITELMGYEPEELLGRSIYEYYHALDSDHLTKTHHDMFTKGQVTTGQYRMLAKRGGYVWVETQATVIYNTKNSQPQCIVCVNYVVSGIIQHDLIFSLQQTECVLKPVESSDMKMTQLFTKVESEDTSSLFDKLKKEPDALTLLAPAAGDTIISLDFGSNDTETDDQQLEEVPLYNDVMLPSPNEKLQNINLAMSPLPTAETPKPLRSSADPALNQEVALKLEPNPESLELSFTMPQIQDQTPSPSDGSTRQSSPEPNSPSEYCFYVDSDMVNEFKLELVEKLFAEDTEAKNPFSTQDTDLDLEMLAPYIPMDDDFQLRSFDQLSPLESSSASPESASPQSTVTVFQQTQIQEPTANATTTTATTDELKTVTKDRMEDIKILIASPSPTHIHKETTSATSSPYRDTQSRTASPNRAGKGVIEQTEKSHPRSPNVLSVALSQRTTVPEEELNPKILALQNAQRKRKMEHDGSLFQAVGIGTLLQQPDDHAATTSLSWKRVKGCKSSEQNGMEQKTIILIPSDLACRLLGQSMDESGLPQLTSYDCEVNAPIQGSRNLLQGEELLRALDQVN
Sequence of Cytochrome P450 3A4 (Homo sapiens) (P08684 whole entry, looked up): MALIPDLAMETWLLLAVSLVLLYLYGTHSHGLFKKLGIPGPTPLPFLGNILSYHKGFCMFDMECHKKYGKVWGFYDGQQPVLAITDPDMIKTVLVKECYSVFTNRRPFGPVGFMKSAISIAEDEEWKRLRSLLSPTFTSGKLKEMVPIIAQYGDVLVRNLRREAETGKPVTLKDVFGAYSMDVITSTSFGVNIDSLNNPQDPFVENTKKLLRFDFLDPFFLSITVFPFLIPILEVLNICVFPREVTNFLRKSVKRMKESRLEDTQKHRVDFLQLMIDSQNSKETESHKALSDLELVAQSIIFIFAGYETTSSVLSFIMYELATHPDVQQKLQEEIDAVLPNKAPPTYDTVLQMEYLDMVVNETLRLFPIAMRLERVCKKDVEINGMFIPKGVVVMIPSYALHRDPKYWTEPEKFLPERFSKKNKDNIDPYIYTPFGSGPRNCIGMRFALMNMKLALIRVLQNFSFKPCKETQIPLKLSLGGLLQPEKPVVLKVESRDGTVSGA

COC(=O)CCC(=O)OC was tested, and the outcome (CYP2C9 (gene 1559)) was “inactive”, the outcome (CYP2E1 (gene 1571)) was “inactive” and the outcome (CYP4A11 (gene 1579)) was “inactive”. The outcome [1] was “inactive”, the outcome [2] was “inactive” and the outcome [3] was “inactive”. The outcome [4] was “inactive”, the outcome (CYP3A5 (gene 1577)) was “inactive” and the outcome [5] was “inactive”. For the same compound, the outcome [6] was “inactive”, the outcome [7] was “inactive” and the outcome [8] was “inactive”. For the same compound, the outcome [9] was “inactive”, the outcome [10] was “inactive” and the outcome [11] was “inactive”. The outcome [12] was “inactive”, the outcome [13] was “inactive” and the outcome [14] was “inactive”.

In the case of COc1ccc(C(=O)Nc2nc3ccccc3c(NCc3ccccc3)c2C#N)cc1, the AC50 (CYP2C9 (gene 1559)) is reported as 16.3 µM (active), the AC50 (CYP2E1 (gene 1571)) is reported as 20 µM (active) and the AC50 (CYP4A11 (gene 1579)) is reported as 28.3 µM (active). The outcome [1] was “inactive”, the outcome [2] was “inactive” and the AC50 [3] was 21.7 µM (active). The outcome [4] was “inactive”, the AC50 (CYP3A5 (gene 1577)) was 2.67 µM (active) and the AC50 [5] was 18 µM (active). The AC50 [6] was 27.1 µM (active), the AC50 [8] was 20.5 µM (active) and the outcome [9] was “inactive”. For the same compound, the AC50 [10] was 14.3 µM (active), the AC50 [11] was 10.9 µM (active) and the outcome [12] was “inactive”. For the same compound, the outcome [13] was “inactive” and the outcome [14] was “inactive”.

COC(=O)CCCC(=O)OC was tested, and the outcome (CYP2C9 (gene 1559)) was “inactive”, the outcome (CYP2E1 (gene 1571)) was “inactive” and the outcome (CYP4A11 (gene 1579)) was “inactive”. The outcome [1] was “inactive”, the outcome [2] was “inactive” and the outcome [3] was “inactive”. The outcome [4] was “inactive”, the outcome (CYP3A5 (gene 1577)) was “inactive” and the outcome [5] was “inactive”. For the same compound, the outcome [6] was “inactive”, the outcome [8] was “inactive” and the outcome [9] was “inactive”. The outcome [10] was “inactive”, the outcome [11] was “inactive” and the outcome [12] was “inactive”. For the same compound, the outcome [13] was “inactive” and the outcome [14] was “inactive”.

O=C(O)c1cccnc1 was tested, and the outcome (CYP2E1 (gene 1571)) was “inactive”, the outcome (CYP4A11 (gene 1579)) was “inactive” and the outcome [1] was “inactive”. For the same compound, the outcome [15] was “inactive”, the outcome [2] was “inactive” and the outcome [3] was “inactive”. The outcome [4] was “inactive”, the outcome (CYP3A5 (gene 1577)) was “inactive” and the outcome [5] was “inactive”. The outcome [6] was “inactive”, the outcome [8] was “inactive” and the outcome [9] was “inactive”. The outcome [10] was “inactive”, the outcome [11] was “inactive” and the outcome [12] was “inactive”. The outcome [13] was “inactive” and the outcome [14] was “inactive”.
